The source of these data is PubChem BioAssay AID795 (NMMLSC, 2007).

About 130 (0.54%) of roughly 24,000 compounds were called active. The sample holds actives, similar compounds and a random draw of the others, so the mix is not that of the screen.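 How the source made its calls: active means side scatter shift above 30%; inactive means the rest.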 Square brackets hold non-standard residues; d marks the D form. Peptide text beside a SMILES is read from it. ξ: configuration not given here. ξV = CC(C)C(N)C(=O)O

This assay can be described thus: inducers of granularity increase in LNCaP cells – cell-based, flow cytometry side scatter, primary screen (AID 795).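 Further: androgen-responsive LNCaP prostate cancer cells in charcoal-stripped serum medium; percent of cells past a gate set so DMSO wells show 10% shift; higher shift means more granular cells and more differentiation.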 The settings on record: LNCaP differentiation, 4 d, at 10 µM, active compounds read high.
With `CC(C)C[C@H](NC(=O)Nc1cccc(C(F)(F)F)c1)C(=O)O`, the side scatter shift was 12% (inactive).
In the case of `Cc1cc(C)nc(NC2=NCC(=O)N2c2ccc(Cl)cc2)n1`, the side scatter shift is 5% (inactive).
To `O=C(c1ccco1)N1CCN(CC(=O)N(C2CCCCC2)C2CCS(=O)(=O)C2)CC1` (stereo not given) belongs 9% (inactive).
In the case of `CCN(c1ccc2c(c1)OCO2)S(=O)(=O)c1cc(Br)cc2c1N(C(=O)C1CC1)CC2`, the side scatter shift is 6% (inactive).
On to `CCN(CC)C(=O)c1sc(NC(=O)c2ccco2)c(C#N)c1C`, for which the side scatter shift was 7% (inactive).
On to `COCCCNC(=O)c1ccc(CNS(=O)(=O)c2ccc(NC(C)=O)cc2)cc1`, for which the side scatter shift is 15% (inactive).
The value for `COc1nc(Oc2ccc(=O)n(C)n2)nc(N(C)C)n1` was 10% (inactive); that for `COc1ccc(-c2nc(CS(=O)CC(=O)N3CCc4ccccc4C3)c(C)o2)cc1` (stereo not given) was 11% (inactive); that for `Cc1ccc(NC(=O)c2nc[nH]c2C(=O)N2CCCCC2)c(C(=O)c2ccccc2)c1` was 14% (inactive).
To `CC(=O)NC(C(=O)NCC(N)=O)C(C)C` (stereo not given) (Ac-[ξV]-Gly-NH2) belongs 7% (inactive); to `CCc1nnc(NC(=O)CSc2nnc(Cc3ccccc3)n2-c2ccc(OC)cc2)s1`, 6% (inactive); to `Cc1ncn(C23CC4CC(CC(O)(C4)C2)C3)n1`, 9% (inactive).
Take `CCOC(=O)c1c(N)c(C#N)nn1-c1ccccc1C(=O)OC`: the side scatter shift is 6% (inactive).
On to `O=C(O)CCC(=O)Nc1ccc(N2CCOCC2)cc1`, for which the side scatter shift was 6% (inactive).
As for `COc1cccc2cc(C(C)N(CCCN3CCOCC3)C(=O)Nc3ccc(Cl)cc3)oc12` (stereo not given), the side scatter shift is 6% (inactive).
For the compound `O=C(CCn1c(=S)[nH]c2ccccc2c1=O)NCCCN1CCCC1=O`, the side scatter shift is 6% (inactive).
Consider `O=C(NCCc1ccc(Cl)cc1)C1CC(=O)N(C2CCCCC2)C1` (stereo not given), for which the side scatter shift is 24% (inactive).
For the compound `COc1ccc(CCNC(=O)c2ccc3c(c2)NC(=O)C(N2CCOCC2)S3)cc1OC` (stereo not given), the side scatter shift was 18% (inactive).
For the compound `O=C1CSC(c2cccc(F)c2)N1c1ccccc1F` (stereo not given), the side scatter shift was 8% (inactive).
As for `O=C(Nc1ccccc1C(F)(F)F)c1cc(-c2ccc(O)cc2)on1`, the side scatter shift is 5% (inactive).
To `O=C(CC(Cc1ccccc1)C(=O)O)NCCc1ccc2c(c1)OCO2` (stereo not given) belongs 6% (inactive); to `COc1ccc(OC)c(NC(=O)CC(Cc2ccccc2OC)C(=O)O)c1` (stereo not given), 15% (inactive).
In the case of `Cc1ccc(C(=O)N(CN2CCCC2=O)c2ccc(F)cc2)cc1`, the side scatter shift is 15% (inactive).
For the compound `Cn1c(C(=O)NCCCN2CCN(c3cccc(Cl)c3)CC2)cc2c(=O)n(C)c3ccccc3c21`, the side scatter shift was 92% (active).
Consider `C=CCn1c(=N)n(CC(O)COc2ccc(OC)cc2)c2ccccc21` (stereo not given), for which the side scatter shift was 8% (inactive).
As for `CCCCn1c(=S)[nH]c2ncccc2c1=O`, the side scatter shift was 3% (inactive).
As for `Cc1nn(Cc2ccc(Cl)c(Cl)c2)c(C)c1NC(=O)c1cc(C2CC2)on1`, the side scatter shift was 13% (inactive).
For `COc1ccccc1NC(=O)C1=C(C)Nc2ncnn2C1c1ccc(C)o1` (stereo not given), the side scatter shift is 16% (inactive).
To `O=C(CN1C(=O)C2C3C=CC(C3)C2C1=O)NCC1COc2ccccc2O1` (stereo not given) belongs 9% (inactive).
In the case of `CC(=O)N1CCc2cc(S(=O)(=O)Nc3ccccc3N3CCN(C)CC3)ccc21`, the side scatter shift is 15% (inactive).
To `Cc1nc2ccccc2c2oc(C(=O)NCC3CCCO3)cc12` (stereo not given) belongs 11% (inactive); to `CCCSc1nc2c(c(=O)[nH]c(=O)n2C)n1CCc1ccccc1`, 9% (inactive); to `S=C1SCN(CCN2CCOCC2)CN1Cc1ccccc1`, 18% (inactive).
Consider `Cc1cccc(N2C(=O)SC(N(CC(=O)O)c3cccc(C)c3)C2=O)c1` (stereo not given), for which the side scatter shift is 5% (inactive).
`COc1ccc2c(c1)CCc1c(C(=O)Nc3c(C)n(C)n(-c4ccccc4)c3=O)noc1-2`: the side scatter shift is 1% (inactive).
With `Cc1ccnc(N2C(=O)c3ccccc3C2Nc2ccc3c(c2)OCCO3)c1` (stereo not given), the side scatter shift was 7% (inactive).
Take `O=C(CSc1nc2[nH]ncc2c(=O)n1-c1ccccc1)N1CCCc2ccccc21`: the side scatter shift was 5% (inactive).
`Nc1c(C(=O)NCc2ccccc2)nnn1Cc1cccc(Cl)c1`: the side scatter shift was 24% (inactive).
Consider `CCOC(=O)CNC(=O)CN1C(=O)CCSc2ccccc21`, for which the side scatter shift is 7% (inactive).
Regarding `CCOC(=O)N1CCC(NC(=O)C(C)n2c3ccccc3c3cnn(C)c(=O)c32)CC1` (stereo not given), the side scatter shift is 6% (inactive).
For `Cc1nnc(C)n1/N=C/c1ccc(C(C)C)cc1`, the side scatter shift is 18% (inactive).
Regarding `COc1ccccc1NC(=O)CSc1nnc(Cc2cccn2C)n1-c1ccc(F)cc1`, the side scatter shift was 14% (inactive).
As for `CC(NC(=O)COc1ccccc1)C(=O)NC1=NCCS1` (stereo not given), the side scatter shift is 13% (inactive).
For `Cn1c(CNC(=O)C(C)(C)C)nc2ccccc21`, the side scatter shift was 3% (inactive).
To `CCCS(=O)(=O)N1CCN(C(=O)c2cccs2)CC1` belongs 14% (inactive); to `C/C(N)=C(\C#N)C(=O)NCCc1ccccn1`, 16% (inactive); to `Cc1cccc(CSc2nnc(Cn3c(=O)sc4ccccc43)n2C)c1`, 9% (inactive).
To `CC1CCCC(C)N1CCCNC(=O)c1cc2c(=O)n(C)c3ccccc3c2n1C` (stereo not given) belongs 9% (inactive).
Regarding `CC(NC(=O)c1ccc(Cl)cc1)C(=O)N1CCCCC1` (stereo not given), the side scatter shift was 5% (inactive).
With `CC1Cc2nc(SCC(=O)Nc3ccccc3F)n(C)c(=O)c2S1` (stereo not given), the side scatter shift is 7% (inactive).
`CCOC(=O)C1CCCN(C(=O)c2ccc(CS(=O)(=O)c3ccc(Br)cc3)o2)C1` (stereo not given): the side scatter shift is 8% (inactive).
On to `CC(=O)NC(C)c1nc2ccccc2n1Cc1ccccc1F` (stereo not given), for which the side scatter shift is 7% (inactive).
Regarding `Cn1c(=O)c2c(nc(N3CCCCCC3)n2CC(=O)c2ccc(Br)cc2)n(C)c1=O`, the side scatter shift was 21% (inactive).
Turning to `COc1ccc(N2C(=O)C3CCCN3C2c2cccs2)cc1` (stereo not given), the side scatter shift is 9% (inactive).
For `O=C(OCc1ccccc1F)c1ccc2c(c1)OCCO2`, the side scatter shift is 10% (inactive).
As for `OCCNCCCCOc1ccccc1F`, the side scatter shift is 7% (inactive).
The value for `Fc1cc(F)c2nc(N3CCOCC3)sc2c1` was 5% (inactive).
In the case of `Cc1ccc(-c2nnc(SC(C)C#N)n2N)cc1` (stereo not given), the side scatter shift was 11% (inactive).
For `O=c1c(-c2ccccc2)coc2c(CN3CCOCC3)c(O)ccc12`, the side scatter shift was 9% (inactive).
Consider `CCCCCCn1c(CN2CCCC(C)C2)nc2c1c(=O)n(C)c(=O)n2C` (stereo not given), for which the side scatter shift is 7% (inactive).
For the compound `CC1(C)C(=O)Nc2ccccc2N1C(=O)COC(=O)Cn1cnc2ccccc2c1=O`, the side scatter shift is 7% (inactive).
In the case of `O=C1NC(c2ccncc2)Nc2sc3c(c21)CCCC3` (stereo not given), the side scatter shift was 3% (inactive).
For `CCOc1ccc(C(=O)N(Cc2ccc(N(C)C)cc2)C2CCS(=O)(=O)C2)cc1` (stereo not given), the side scatter shift was 12% (inactive).
As to `COc1ccc(CC(=O)Nc2ccc(-c3nnc(-c4ccc(C)cc4)o3)cc2)cc1`, the side scatter shift was 37% (active).
`O=c1ccn(Cc2ccccc2Cl)cc1`: the side scatter shift is 3% (inactive).
